Results reported in PubChem BioAssay AID1159580 (chemical genetic matrix, 2015).
Where a name gives a salt, the structure may show the parent alone. The whole screen tested about 5,500 compounds, of which about 2,000 (36%) were called active. About 18% were inconclusive and are not listed. Cut-off read from the data, not from the text of the source: active = normalized growth mostly below about 0.91 (no sharp cut-off); inconclusive = no clear call, values can overlap the other calls; inactive = mostly above about 0.92. The list shows a part of the results. Where a SMILES comes first, the peptide text is derived from it. The star is where a group is joined. Tfa = O=C(C(F)(F)F)*

Experiment: chemical genetic growth profiling, strain panel (AID 1159580);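 note: tested at 20 µM; growth read once vehicle control cultures reached saturation at 30 °C; 1 = growth at the plate median or of vehicle wells; lower values mean less growth of the strain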
Settings: S. cerevisiae deletion strains, growth OD
[1] = locus YAL021C, strain ccr4, stronger effect = lower value
[2] = locus YAL026C, strain drs2, stronger effect = lower value
[3] = locus YAL030W, strain snc1, stronger effect = lower value
[4] = locus YBL061C, strain skt5, stronger effect = lower value
[5] = locus YBR009C, strain hhf1, stronger effect = lower value
[6] = locus YBR023C, strain chs3, stronger effect = lower value
[7] = locus YBR171W, strain sec66, stronger effect = lower value
[8] = locus YBR231C, strain swc5, stronger effect = lower value
[9] = locus YBR279W, strain paf1, stronger effect = lower value
[10] = locus YCL011C, strain gbp2, stronger effect = lower value
[11] = locus YCL016C, strain dcc1, stronger effect = lower value
[12] = locus YCL069W, strain vba3, stronger effect = lower value
[13] = locus YCR088W, strain abp1, stronger effect = lower value
[14] = locus YDL005C, strain med2, stronger effect = lower value
[15] = locus YDL040C, strain nat1, stronger effect = lower value
[16] = locus YDR001C, strain nth1, stronger effect = lower value
[17] = locus YDR069C, strain doa4, stronger effect = lower value
[18] = locus YDR137W, strain rgp1, stronger effect = lower value
[19] = locus YDR159W, strain sac3, stronger effect = lower value
[20] = locus YDR297W, strain sur2, stronger effect = lower value
[21] = locus YDR334W, strain swr1, stronger effect = lower value
[22] = locus YDR335W, strain msn5, stronger effect = lower value
[23] = locus YDR392W, strain spt3, stronger effect = lower value
[24] = locus YEL003W, strain gim4, stronger effect = lower value
[25] = locus YEL037C, strain rad23, stronger effect = lower value
[26] = locus YEL061C, strain CIN8 (second series), stronger effect = lower value
[27] = locus YER015W, strain faa2, stronger effect = lower value
[28] = locus YER016W, strain bim1, stronger effect = lower value
[29] = locus YER111C, strain swi4, stronger effect = lower value
[30] = locus YER155C, strain BEM2 (second series), stronger effect = lower value
[31] = locus YFR010W, strain ubp6, stronger effect = lower value
[32] = locus YGL167C, strain pmr1, stronger effect = lower value
[33] = locus YGL173C, strain kem1, stronger effect = lower value
[34] = locus YGL227W, strain vid30, stronger effect = lower value
[35] = locus YGL240W, strain doc1, stronger effect = lower value
[36] = locus YGL253W, strain hxk2, stronger effect = lower value
[37] = locus YHR013C, strain ard1, stronger effect = lower value
[38] = locus YHR027C, strain rpn1, stronger effect = lower value
[39] = locus YHR142W, strain chs7, stronger effect = lower value
[40] = locus YJL092W, strain hpr5, stronger effect = lower value
[41] = locus YJL095W, strain BCK1 (second series), stronger effect = lower value
[42] = locus YJL115W, strain asf1, stronger effect = lower value
[43] = locus YJL129C, strain trk1, stronger effect = lower value
[44] = locus YJL154C, strain vps35, stronger effect = lower value
[45] = locus YJL164C, strain tpk1, stronger effect = lower value
[46] = locus YJL166W, strain qcr8, stronger effect = lower value
[47] = locus YKL160W, strain elf1, stronger effect = lower value
[48] = locus YKR026C, strain gcn3, stronger effect = lower value
[49] = locus YKR091W, strain srl3, stronger effect = lower value
[50] = locus YLL001W, strain dnm1, stronger effect = lower value
[51] = locus YLL026W, stronger effect = lower value
[52] = locus YLL041C, strain sdh2, stronger effect = lower value
[53] = locus YLR027C, strain aat2, stronger effect = lower value
[54] = locus YLR221C, strain rsa3, stronger effect = lower value
[55] = locus YLR258W, strain gsy2, stronger effect = lower value
[56] = locus YLR262C, strain YPT6 (second series), stronger effect = lower value
[57] = locus YLR320W, strain mms22, stronger effect = lower value
[58] = locus YLR342W, strain FKS1, stronger effect = lower value
[59] = locus YLR357W, strain rsc2, stronger effect = lower value
[60] = locus YLR370C, strain arc18, stronger effect = lower value
[61] = locus YLR384C, strain iki3, stronger effect = lower value
[62] = locus YML120C, strain ndi1, stronger effect = lower value
[63] = locus YMR058W, strain fet3, stronger effect = lower value
[64] = locus YMR125W, strain sto1, stronger effect = lower value
[65] = locus YMR129W, stronger effect = lower value
[66] = locus YMR205C, strain PFK2, stronger effect = lower value
[67] = locus YMR231W, strain pep5, stronger effect = lower value
[68] = locus YNL071W, strain lat1, stronger effect = lower value
[69] = locus YNL209W, strain ssb2, stronger effect = lower value
[70] = locus YNL248C, strain rpa49, stronger effect = lower value
[71] = locus YNL322C, strain KRE1 (second series), stronger effect = lower value
[72] = locus YNR049C, strain mso1, stronger effect = lower value
[73] = locus YOR001W, strain rrp6, stronger effect = lower value
[74] = locus YOR070C, strain gyp1, stronger effect = lower value
[75] = locus YOR080W, strain dia2, stronger effect = lower value
[76] = locus YOR083W, strain WHI5, stronger effect = lower value
[77] = locus YOR106W, strain vam3, stronger effect = lower value
[78] = locus YOR265W, strain rbl2, stronger effect = lower value
[79] = locus YOR270C, strain vph1, stronger effect = lower value
[80] = locus YOR290C, strain snf2, stronger effect = lower value
[81] = locus YPL051W, strain arl3, stronger effect = lower value
[82] = locus YPL078C, strain atp4, stronger effect = lower value
[83] = locus YPL106C, strain sse1, stronger effect = lower value
[84] = locus YPL240C, strain hsp82, stronger effect = lower value

Measured: normalized growth

O=C1C=C2C=C[C@@H]3C[C@@]2(O1)[C@H]1CCCCN31
inactive: [1] 1.02 | [2] 1.01 | [3] 0.993 | [4] 1.01 | [5] 0.938 | [6] 1.01 | [7] 0.99 | [8] 0.977 | [9] 1.01 | [10] 1.01 | [11] 1.04 | [12] 0.974 | [13] 0.985 | [14] 0.998 | [15] 0.997 | [16] 0.992 | [17] 0.996 | [18] 0.965 | [19] 0.93 | locus YDR195W, strain ref2 0.973 | [20] 0.994 | [21] 0.956 | [22] 1.01 | [23] 0.973 | [24] 0.95 | [25] 0.982 | [26] 0.976 | [27] 1.01 | [28] 1.03 | [29] 1 | [30] 0.986 | [31] 0.96 | [32] 0.978 | [33] 0.977 | [34] 0.985 | [35] 0.989 | [36] 1.01 | [37] 1.01 | [38] 0.979 | locus YHR030C, strain SLT2, stronger effect = lower value 1.06 | locus YHR079C, strain IRE1, stronger effect = lower value 1.05 | [39] 1.01 | [40] 0.993 | [41] 1 | locus YJL095W, strain BCK1, stronger effect = lower value 1 | [42] 0.993 | [43] 1.01 | [44] 0.986 | [45] 0.969 | [46] 0.961 | locus YJL187C, strain SWE1, stronger effect = lower value 0.984 | locus YJR066W, strain TOR1, stronger effect = lower value 1 | [47] 1.05 | [48] 0.976 | [49] 0.992 | [50] 0.974 | [51] 0.996 | [52] 1 | [53] 1 | locus YLR113W, strain HOG1, stronger effect = lower value 1.03 | [54] 0.966 | [55] 1.01 | [56] 0.927 | [57] 0.926 | [58] 1 | [59] 0.986 | [60] 1.01 | [61] 0.991 | [62] 0.956 | [63] 0.981 | [64] 1 | [65] 0.986 | [66] 0.997 | [67] 0.994 | [68] 0.98 | locus YNL183C, strain NPR1, stronger effect = lower value 0.973 | [69] 1 | [70] 1.04 | [71] 1 | [72] 1.01 | [73] 0.94 | [74] 0.991 | [75] 0.994 | [76] 0.982 | [77] 1.01 | locus YOR231W, strain MKK1, stronger effect = lower value 1.02 | [78] 0.989 | [79] 1 | [80] 1.05 | [81] 1.05 | [82] 1.04 | [83] 1.02 | [84] 0.994 | locus YPL256C, strain CLN2, stronger effect = lower value 1.03

CC(C)C(NC(=O)C(Cc1ccc(O)cc1)NC(=O)C(NC(=O)C(F)(F)F)C(C)C)C(=O)O (stereo not drawn) (Tfa-Val-Tyr-Val-OH; configuration not given here)
inactive: [1] 0.997 | [2] 1 | [3] 0.985 | [4] 0.984 | [5] 1.02 | [6] 0.983 | [7] 0.976 | [8] 1 | [9] 0.996 | [10] 1 | [11] 0.98 | [12] 1 | [13] 0.988 | [14] 0.998 | [15] 0.976 | [16] 0.997 | [17] 0.984 | [18] 0.968 | [19] 0.979 | locus YDR195W, strain ref2 0.995 | [20] 0.985 | [21] 1.01 | [22] 0.994 | [23] 0.935 | [24] 0.996 | [25] 0.99 | [26] 1.01 | [27] 0.999 | [28] 0.976 | [29] 0.972 | [30] 0.983 | [31] 0.997 | [32] 0.985 | [33] 0.991 | [34] 0.988 | [35] 0.998 | [36] 0.982 | [37] 0.94 | [38] 0.988 | [39] 0.995 | [40] 0.995 | [41] 0.975 | [42] 0.986 | [43] 0.995 | [44] 0.98 | [45] 0.989 | [46] 1.02 | [47] 1 | [48] 0.989 | [49] 0.983 | [50] 1 | [51] 1 | [52] 1 | [53] 0.991 | [54] 1 | [55] 0.995 | [56] 0.969 | [57] 0.993 | [58] 0.996 | [59] 0.951 | [60] 0.992 | [61] 1 | [62] 0.98 | [63] 0.982 | [64] 0.978 | [65] 0.998 | [66] 0.998 | [67] 0.997 | [68] 0.987 | [69] 1 | [70] 0.963 | [71] 0.971 | [72] 1 | [73] 1 | [74] 0.995 | [75] 0.984 | [76] 0.94 | [77] 1 | [78] 0.998 | [79] 0.963 | [80] 0.985 | [81] 0.986 | [82] 0.987 | [83] 0.954 | [84] 0.981
